Inconclusive results are not listed. Active and inactive are the calls of the source. Calls come from the whole dose curve; as a rule, active = well fitted inhibition curve with a large enough effect; inconclusive = small, poorly fitted or top-dose-only effect; inactive = no such curve, though single readings can be large or run the other way.
assay: InCell qHTS Assay for Inhibitors of the mTORC1 Signaling Pathway in MEF (Tsc2-/-, p53-/-) Cells: Hit Validation; details: phospho-rpS6 immunofluorescence, 24 h; activity change, negative = inhibition: at 38.3 µM (top of the series);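 note: phospho-S6 Ser235/236 signal normalized to propidium iodide cell count per well; nearly all actives have a fitted effect of over 75% in size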
Potency is the fitted concentration of half-maximal effect.

SMILES | activity change, negative = inhibition [%] | Potency
O=C(CN1C(=O)C(c2ccc(F)cc2)=NC12CCCCCC2)Nc1ccccc1Cl | -100 | –
COC(=O)c1cccc(-n2c(CCC(=O)O)ccc2-c2ccc(OC)cc2)c1 | -100 | –
COc1ccc(N(Cc2ccccc2)C(=O)c2nc(S(C)(=O)=O)ncc2Cl)cc1 | – | 3.69 µM (active)
CCOC(=O)C1CCN(c2cc3c(cc2NC(=O)c2ccccc2Cl)n(C)c(=O)n3C)CC1 | -12.8 | –
CCc1ccc(OCC(=O)Nc2ccc3oc(-c4ccc(OC)cc4)nc3c2)cc1 | -100 | –
COc1cccc(C(=O)CC2(O)C(=O)N(Cc3ccccc3)c3ccccc32)c1 (stereo not given) | -100 | –
Oc1ccc(NCc2ccc(OCc3ccccc3Cl)cc2)cc1 | -100 | –
CCc1ccc(NC(=O)Cn2c(=O)n(-c3ccc(OC)cc3)c(=O)c3ccc(C(=O)NCc4ccc(C)cc4)cc32)cc1 | – | 13.1 µM (active)
O=C(CSc1cn(CC(=O)N2CCCC2)c2ccccc12)Nc1ccc(Cl)cc1 | -100 | –
O=c1c(-c2cc(-c3ccc(F)cc3)nc3c2COc2ccc(Cl)cc2-3)coc2ccc(F)cc12 | -100 | –
CCCSc1oc(-c2ccco2)nc1S(=O)(=O)c1ccc(Br)cc1 | -100 | –
CCC(C)Sc1oc(-c2ccco2)nc1S(=O)(=O)c1ccc(C)cc1 (stereo not given) | -100 | –
Cc1ccc(CN(Cc2cccn2-c2nnc(N3CCCC3=O)s2)C(=O)Nc2ccccc2C(F)(F)F)cc1 | -100 | –
COc1ccc(NC(=O)CSc2c3c(nc4ccccc24)CCC3)c(OC)c1 | -100 | –
CC(C)OCCCn1c(=O)c2ccccc2n2c(-c3ccc(F)cc3)nnc12 | -100 | –
